{"source": "PubChem BioAssay AID488969", "about": "(Vanderbilt High Throughput Screening Facility, 2010)", "note": "The full ranking holds about 110,000 compounds; the median of “z-score” is about -0.1, and the highest 2% start at about 2. The full list was thinned out, with the highest values kept by preference. Activity calls are given as the source filed them.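 The calls were made as follows: active = z-score in the third read window above 3 or below -3; inactive = the rest.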"}
{"biological_target": "Metabotropic glutamate receptor 8 (Rattus norvegicus) (UniProt P70579)", "sequence (P70579 whole entry, looked up)": "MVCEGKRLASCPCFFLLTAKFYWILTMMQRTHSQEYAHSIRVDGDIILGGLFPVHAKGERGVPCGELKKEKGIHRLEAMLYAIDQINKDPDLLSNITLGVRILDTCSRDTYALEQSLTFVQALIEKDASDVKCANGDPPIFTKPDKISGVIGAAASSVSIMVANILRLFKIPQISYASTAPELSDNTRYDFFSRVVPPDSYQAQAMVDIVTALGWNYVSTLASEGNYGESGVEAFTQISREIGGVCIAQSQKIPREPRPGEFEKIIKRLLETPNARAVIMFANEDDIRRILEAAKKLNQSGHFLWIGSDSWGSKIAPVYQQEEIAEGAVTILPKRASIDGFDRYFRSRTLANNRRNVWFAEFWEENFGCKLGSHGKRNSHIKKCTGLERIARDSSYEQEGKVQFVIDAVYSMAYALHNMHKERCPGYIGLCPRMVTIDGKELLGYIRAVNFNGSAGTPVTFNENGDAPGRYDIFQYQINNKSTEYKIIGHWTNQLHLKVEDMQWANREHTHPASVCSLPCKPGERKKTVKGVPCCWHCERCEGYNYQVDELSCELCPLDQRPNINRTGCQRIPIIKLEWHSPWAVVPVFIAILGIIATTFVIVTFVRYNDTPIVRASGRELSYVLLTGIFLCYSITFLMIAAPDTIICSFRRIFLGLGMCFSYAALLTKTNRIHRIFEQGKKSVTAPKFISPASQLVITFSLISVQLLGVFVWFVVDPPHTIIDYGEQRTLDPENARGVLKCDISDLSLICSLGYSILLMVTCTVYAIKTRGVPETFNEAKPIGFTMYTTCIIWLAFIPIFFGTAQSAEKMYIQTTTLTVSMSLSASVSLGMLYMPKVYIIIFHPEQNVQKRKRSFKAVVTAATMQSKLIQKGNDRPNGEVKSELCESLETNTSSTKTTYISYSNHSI", "assay": "rat mGluR8 modulators via GIRK flux, primary screen, cell-based, thallium flux, HTS (AID 488969)", "conditions": "HEK293 rat mGluR8, GIRK (G protein-gated inwardly rectifying potassium channel) thallium flux, FluoZin2; at 10 µM; stronger effect = higher value; submaximal glutamate (EC20) added with thallium"}
{"smiles": "O=C(CSc1nc2ccccc2n1CC(=O)N1CCOCC1)N1CCCC1", "z-score": 0.588}
{"smiles": "Cc1cc(=O)n2[nH]c(-c3ccccc3Cl)cc2n1", "z-score": -0.0492}
{"smiles": "COCCNC(=O)c1ccccc1-c1nc(-c2ccccc2OC)no1", "z-score": 0.0674}
{"smiles": "COc1ccc(OCC(=O)Nc2cccc(OC)c2)cc1", "z-score": -0.532}
{"smiles": "Cc1cccc(NC(=O)NC(=S)NC(=O)c2ccccc2)c1", "z-score": 2.86}
{"smiles": "O=C(Nc1ccccc1)c1cnc2n(c1=O)CCS2", "z-score": -0.146}
{"smiles": "O=C(COC(=O)CCCSc1nc2ccccc2[nH]1)NC(=O)NC1CCCC1", "z-score": -0.664}
{"smiles": "COc1cc(CCN2C(=O)c3cccc4cccc(c34)C2=O)c(S(=O)(=O)NCCCO)cc1OC", "z-score": 0.452}
{"smiles": "CCN(CC)S(=O)(=O)c1ccc(C(=O)Nc2nnc(C(C)C)s2)cc1", "z-score": -0.2}
{"smiles": "Cc1ccc(OCC(O)CN2C(=O)NC(C)(C)C2=O)cc1", "note": "(stereo unspecified)", "z-score": -0.38}
{"smiles": "O=C(NCC1CCCO1)C(c1cccs1)N(C(=O)Cn1nnc(-c2cccs2)n1)C1CCCC1", "note": "(stereo unspecified)", "z-score": -0.378}
{"smiles": "O=C(CCCc1nc(-c2ccccc2)no1)N1CCOCC1", "z-score": 0.382}
{"smiles": "COC(=O)c1ccc(Cl)c(NC(=O)CN(c2ccc(OC)cc2)S(=O)(=O)c2ccccc2)c1", "z-score": -0.285}
{"smiles": "Cc1cc(C)nc(SCC(=O)Nc2nc(-c3ccccc3)c(-c3ccccc3)o2)n1", "z-score": -0.522}
{"smiles": "CCCCn1c(-c2cccnc2)n[nH]c1=S", "z-score": -0.106}
{"smiles": "N#Cc1ccc(OCC(=O)N/N=C2\\CCc3ccccc32)cc1", "z-score": -0.239}
{"smiles": "Brc1ccc(-c2cn3ccccc3n2)s1", "z-score": -0.391}
{"smiles": "Cc1nc(C)c(C(=O)Nc2ccc(Oc3ccccc3)cc2)o1", "z-score": "6.45 (active)"}
{"smiles": "COc1ccc(OCC(=O)Nc2ccc(C)cc2)cc1", "z-score": -0.351}
{"smiles": "CN(CCNC(=O)c1cc2c(=O)n(C)c3ccccc3c2n1C)Cc1ccccc1", "z-score": 2.77}
{"smiles": "CCCCC(=O)Nc1ccccc1C(=O)N1CCOCC1", "z-score": 0.0261}
{"smiles": "CN(C)S(=O)(=O)N(CC(=O)Nc1ccccc1)c1ccccc1", "z-score": 0.311}
{"smiles": "O=C(c1ccc(Cn2c(=O)[nH]c3ccccc3c2=O)cc1)N1CCN(c2ccc(Cl)cc2)CC1", "z-score": -0.127}
{"smiles": "CCOC(=O)c1c(NC(=O)C2CCCN(S(=O)(=O)c3ccccc3)C2)sc2c1CCCC2", "note": "(stereo unspecified)", "z-score": 0.269}
{"smiles": "Cc1cc(C(=O)CSc2nnc(-c3ccccc3)n2C)c(C)n1C", "z-score": -0.546}
{"smiles": "Cc1ccc2cccc(S(=O)(=O)Nc3c(C)n(C)n(-c4ccccc4)c3=O)c2n1", "z-score": -0.0715}
{"smiles": "CCN(C(=O)CN1CCN(c2ccccc2)CC1)c1c(N)n(Cc2ccccc2)c(=O)[nH]c1=O", "z-score": -0.349}
{"smiles": "CN(C(=O)c1ccccn1)c1nnc(-c2ccccn2)s1", "z-score": 2.29}
{"smiles": "CC(C)C(=O)NC(Nc1ccccc1F)C(Cl)(Cl)Cl", "note": "(stereo unspecified)", "z-score": -0.185}
{"smiles": "COc1ccc(CC(=O)NNC(=O)CSc2nnc(Cc3ccc(OC)cc3)n2-c2ccccc2)cc1", "z-score": -0.277}
{"smiles": "Cc1ccc(S(=O)(=O)N(C)CCCC(=O)Nc2cccc3ccccc23)cc1", "z-score": -0.456}
{"smiles": "O=S1(=O)C[C@@H](O)[C@@H](Nc2ccc(Cl)cc2)C1", "z-score": -0.343}
{"smiles": "CCOC(=O)c1cc(NC(=O)c2ccoc2C)cc(C(=O)OCC)c1", "z-score": -2.39}
{"smiles": "S=c1nn[nH]n1C12CC3CC(CC(C3)C1)C2", "z-score": 2.46}
{"smiles": "O=C(NN=C1C2CC3CC(C2)CC1C3)c1cccs1", "z-score": 0.589}
{"smiles": "O=C(c1cc(Cl)ccc1[N+](=O)[O-])n1cnc2ccccc21", "z-score": -0.721}
{"smiles": "CC(C)(C)NC(=O)COC(=O)/C=C/c1ccc(F)cc1", "z-score": -0.0768}
{"smiles": "Nc1ncnc(Nc2ccc(F)cc2)n1", "z-score": 0.0495}
{"smiles": "COc1ccc(CCCC(=O)Nc2ccccc2F)cc1", "z-score": 0.0152}
{"smiles": "Cc1ccc(OCC(=O)Nc2ccc(C)c(S(=O)(=O)N3CCCCC3)c2)c([N+](=O)[O-])n1", "z-score": "6.89 (active)"}
{"smiles": "COc1ccc(C2C(C(N)=O)=C(C)Nc3nc(-c4ccccc4)nn32)cc1OC", "note": "(stereo unspecified)", "z-score": 0.875}
{"smiles": "Cc1cccc(/C=C/C(=O)c2cc(Br)ccc(=O)c2O)c1", "z-score": 2.75}
{"smiles": "O=C(CCc1ccccc1)Nc1nnc(-c2cccs2)o1", "z-score": 0.129}
{"smiles": "O=C(c1cccc(F)c1)N1CCc2ccccc21", "z-score": -0.134}
{"smiles": "CCOC(=O)COc1ccc(S(=O)(=O)NCc2cccnc2)cc1", "z-score": 0.014}
{"smiles": "COc1ccc(OC)c(NC(=S)NCCC(c2ccccc2)c2ccccc2)c1", "z-score": -0.202}
{"smiles": "O=C(CCCc1nc(-c2ccc(Cl)cc2)no1)N1CCOCC1", "z-score": "3.9 (active)"}
{"smiles": "CC1CCN(CCCCOc2ccc(C(=O)c3ccccc3)cc2)CC1", "z-score": 2.47}
{"smiles": "c1ccc(COc2cccc(CNn3cnnc3)c2)cc1", "z-score": -0.177}
{"smiles": "O=C(N/N=C/c1ccc[nH]1)c1ccccc1[N+](=O)[O-]", "z-score": -0.104}
{"smiles": "CCOC(=O)N/N=C(C)/C=C/c1ccco1", "z-score": 0.31}
{"smiles": "Cc1csc(N(C(=O)c2ccc(S(=O)(=O)N(C)C)cc2)c2ccccc2)n1", "z-score": 0.4}
{"smiles": "Cc1cc(-n2ccc(=O)[nH]c2=O)nc(-c2ccccc2)n1", "z-score": -0.208}
{"smiles": "Cc1ccccc1C(=O)Nc1ccccc1C(=O)NCc1ccccc1", "z-score": -0.529}
{"smiles": "CCNC(=O)CSc1nc2cc([N+](=O)[O-])ccc2n1-c1cccc(C(F)(F)F)c1", "z-score": -0.0324}
{"smiles": "CC(C)NC(=O)c1cc2cc(Br)ccc2oc1=O", "z-score": -0.497}
{"smiles": "COC(CNC(=O)Cn1ncc2ccsc2c1=O)OC", "z-score": -0.112}
{"smiles": "CCc1ccc2c(c1)C1(C(=O)N2)N2CCCC2C(C(=O)c2ccc3ccccc3c2)C12C(=O)Nc1ccccc12", "note": "(stereo unspecified)", "z-score": -0.276}
{"smiles": "C=C(C)c1cccc(C(C)(C)NC(=O)N2CC(C)OC(C)C2)c1", "note": "(stereo unspecified)", "z-score": -0.0325}
{"smiles": "Cc1ccc(C(=O)NC(=S)Nc2ccc(NC(=O)c3cccc(Cl)c3)cc2)cc1", "z-score": -0.278}
{"smiles": "COc1cccc(-c2nnc(NC(=O)c3ccc(S(=O)(=O)N(CC(C)C)CC(C)C)cc3)o2)c1", "z-score": -0.14}
{"smiles": "CN=c1scc(-c2cccs2)n1/N=C/c1ccc(O)c(O)c1O", "z-score": "3.01 (active)"}
{"smiles": "CC(C)(C)NS(=O)(=O)c1ccc2c(c1)oc(=O)c1cc(S(=O)(=O)NC(C)(C)C)ccc12", "z-score": -0.0322}
{"smiles": "O=C(NC(=S)NCCN1CCOCC1)c1ccccc1Cl", "z-score": -0.177}
{"smiles": "O=C(CN1C(=O)CCS(=O)(=O)c2ccccc21)NCc1ccccc1", "z-score": 0.305}
{"smiles": "Fc1cccc2sc(Nc3nc4cc5c(cc4s3)OCO5)nc12", "z-score": "5.54 (active)"}
{"smiles": "O=C(Cc1ccc(Cl)cc1)Nc1ccc(N2CCN(C(=O)c3ccco3)CC2)c(Cl)c1", "z-score": 2.13}
{"smiles": "Cc1ccc(S(=O)(=O)NCC(C)NS(=O)(=O)c2ccc(C)cc2)cc1", "note": "(stereo unspecified)", "z-score": 2.8}
{"smiles": "CCCn1cc(NC(=O)C2CC(c3cccc(Br)c3)=NO2)cn1", "note": "(stereo unspecified)", "z-score": -0.352}
{"smiles": "COc1ccc(-c2cc(C(F)(F)F)nc(SCC(=O)NCCN3CCOCC3)n2)cc1OC", "z-score": 0.846}
{"smiles": "O=C(NC(=S)Nc1ccccc1N1CCOCC1)c1ccco1", "z-score": "9.71 (active)"}
{"smiles": "Cc1cc(C)nc(/N=C(\\N)Nc2ccc(F)c([N+](=O)[O-])c2)n1", "z-score": -0.14}
{"smiles": "O=C(NCc1ccco1)C(Cc1ccccc1)NS(=O)(=O)c1cccc2nsnc12", "note": "(stereo unspecified)", "z-score": -0.0409}
{"smiles": "COC(=O)c1c(NS(=O)(=O)Cc2ccccc2)sc2c1CCCC2", "z-score": "17 (active)"}
{"smiles": "O=c1c2c3c(sc2nc2n1CCCCC2)CCC3", "z-score": -0.21}
{"smiles": "CCC(=O)Nc1ccc(Cl)c(NC(=O)C(C)C)c1", "z-score": 0.418}
